Residue numbers refer to the chain shown, from its start.
Tests used:
Assay in all cases: protein-binding microarray (PBM); PBM: ~300 nM protein, 6 mM HEPES pH 7.8, 80 mM KCl, 0.5 mM EDTA, 0.5 mM EGTA, 6% glycerol, 35 ng/ul poly-dIdC, 1% milk, 1 h, room temperature; Ap Aiptasia and Nv Nematostella (sea anemones) / Co Capsaspora / Aq Amphimedon (sponge) / Dm Drosophila / Hu human; RHD is the Rel homology domain; high values mean tight binding
Conditions in all cases: dsDNA, one strand shown
GST-Ap-NF-kB RHD = target: T1, GST-Ap-NF-kB RHD (Exaiptasia pallida (Aiptasia), UniProt A0A913YAJ5 2-422)
T1 sequence: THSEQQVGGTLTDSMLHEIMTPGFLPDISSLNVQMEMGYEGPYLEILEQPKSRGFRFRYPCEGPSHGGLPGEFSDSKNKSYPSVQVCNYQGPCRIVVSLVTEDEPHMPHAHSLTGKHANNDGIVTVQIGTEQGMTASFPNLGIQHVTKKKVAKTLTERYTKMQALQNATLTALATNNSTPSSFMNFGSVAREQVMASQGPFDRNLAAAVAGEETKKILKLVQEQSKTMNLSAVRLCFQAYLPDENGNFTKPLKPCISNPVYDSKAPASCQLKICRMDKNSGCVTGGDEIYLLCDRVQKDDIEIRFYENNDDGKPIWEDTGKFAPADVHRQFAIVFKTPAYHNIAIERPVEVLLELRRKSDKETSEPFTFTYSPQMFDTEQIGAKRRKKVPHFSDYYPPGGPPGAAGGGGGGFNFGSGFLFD

[1] = target: T2, GST-Nv-NF-kB (Cys allele) (Nematostella vectensis, UniProt E5G601 2-411)
T2 sequence: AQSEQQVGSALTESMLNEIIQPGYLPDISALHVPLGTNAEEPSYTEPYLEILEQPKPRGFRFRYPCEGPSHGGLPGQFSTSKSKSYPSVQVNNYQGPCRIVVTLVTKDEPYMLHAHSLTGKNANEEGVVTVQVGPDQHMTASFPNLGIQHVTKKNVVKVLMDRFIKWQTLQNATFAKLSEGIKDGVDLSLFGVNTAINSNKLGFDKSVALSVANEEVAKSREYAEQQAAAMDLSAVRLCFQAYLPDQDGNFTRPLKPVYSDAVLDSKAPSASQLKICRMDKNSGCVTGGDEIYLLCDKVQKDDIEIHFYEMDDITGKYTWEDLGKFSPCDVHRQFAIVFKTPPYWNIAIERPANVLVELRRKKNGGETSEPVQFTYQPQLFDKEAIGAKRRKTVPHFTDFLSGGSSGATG

[2] = target: T3, GST-Nv-NF-kB (Ser allele) (Nematostella vectensis, UniProt A7UNT2 2-411)
T3 sequence: T2 sequence with Q21R, C66S, S207N, E215Q, V217A, E225K, A268E, D399E

GST-Co-NF-kB = target: T4, GST-Co-NF-kB (Capsaspora owczarzaki, UniProt F1ARL5 200-546)
T4 sequence: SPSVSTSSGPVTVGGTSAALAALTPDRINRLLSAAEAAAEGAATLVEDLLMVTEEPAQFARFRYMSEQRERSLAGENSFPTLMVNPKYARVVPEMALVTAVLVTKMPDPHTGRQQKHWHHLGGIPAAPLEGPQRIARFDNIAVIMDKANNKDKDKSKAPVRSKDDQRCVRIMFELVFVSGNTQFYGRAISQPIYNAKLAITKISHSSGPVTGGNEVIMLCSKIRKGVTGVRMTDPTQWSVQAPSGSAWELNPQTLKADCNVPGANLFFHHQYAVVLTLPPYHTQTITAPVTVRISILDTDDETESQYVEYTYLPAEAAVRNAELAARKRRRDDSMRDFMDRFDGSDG

GST-Dm-Relish = target: T5, GST-Dm-Relish (Drosophila melanogaster, UniProt Q94527 99-473)
T5 sequence: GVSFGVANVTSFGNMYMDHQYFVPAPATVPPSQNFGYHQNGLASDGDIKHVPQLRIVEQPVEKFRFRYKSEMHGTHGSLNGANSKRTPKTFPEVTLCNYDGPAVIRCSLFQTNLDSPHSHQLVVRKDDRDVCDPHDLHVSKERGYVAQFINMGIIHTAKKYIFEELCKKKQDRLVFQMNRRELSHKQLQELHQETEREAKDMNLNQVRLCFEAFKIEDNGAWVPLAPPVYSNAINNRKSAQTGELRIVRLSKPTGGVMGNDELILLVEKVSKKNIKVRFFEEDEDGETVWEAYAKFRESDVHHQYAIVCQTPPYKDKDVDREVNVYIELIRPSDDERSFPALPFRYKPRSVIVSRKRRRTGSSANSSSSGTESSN

GST-Aq-NF-kB = target: T6, GST-Aq-NF-kB (Amphimedon queenslandica, UniProt A9Y5G7 2-389)
T6 sequence: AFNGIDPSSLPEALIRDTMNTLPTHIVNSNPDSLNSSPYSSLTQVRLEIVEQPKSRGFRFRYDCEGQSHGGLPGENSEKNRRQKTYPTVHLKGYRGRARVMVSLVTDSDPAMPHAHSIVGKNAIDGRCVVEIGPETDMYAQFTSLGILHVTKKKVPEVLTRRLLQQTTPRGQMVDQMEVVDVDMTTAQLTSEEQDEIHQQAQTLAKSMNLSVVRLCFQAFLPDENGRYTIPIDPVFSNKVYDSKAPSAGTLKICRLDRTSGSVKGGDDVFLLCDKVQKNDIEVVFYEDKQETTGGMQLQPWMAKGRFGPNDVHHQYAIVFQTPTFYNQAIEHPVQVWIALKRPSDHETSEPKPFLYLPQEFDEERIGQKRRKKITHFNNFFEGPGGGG

GST-Hu-p50 = GST-Hu-p50 (Homo sapiens, UniProt P19838 7-356)
GST-Hu-p50, sequence (P19838 7-356): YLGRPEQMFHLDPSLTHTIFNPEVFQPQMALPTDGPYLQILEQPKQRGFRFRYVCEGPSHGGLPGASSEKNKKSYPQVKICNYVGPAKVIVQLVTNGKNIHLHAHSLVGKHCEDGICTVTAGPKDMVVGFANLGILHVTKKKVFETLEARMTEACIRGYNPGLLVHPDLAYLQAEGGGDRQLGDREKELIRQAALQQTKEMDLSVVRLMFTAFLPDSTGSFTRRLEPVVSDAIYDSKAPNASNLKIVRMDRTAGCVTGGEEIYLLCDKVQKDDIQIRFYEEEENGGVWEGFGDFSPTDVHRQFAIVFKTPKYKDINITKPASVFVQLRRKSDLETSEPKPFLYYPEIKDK

## CCGATTAACATCAGGTATCCCCATGATGTTAATCGGGTCTTGATTCGCTTGACGCTGCTG
GST-Ap-NF-kB RHD
  binding signal: 5.17 z-score
[1]
  binding signal: 3.31 z-score
[2]
  binding signal: 4.07 z-score
GST-Co-NF-kB
  binding signal: 3.11 z-score
GST-Dm-Relish
  binding signal: 5 z-score
GST-Aq-NF-kB
  binding signal: 3 z-score
GST-Hu-p50
  binding signal: 3 z-score

## CCGATTAACATCACGTAATTCCCTGATGTTAATCGGGTCTTGATTCGCTTGACGCTGCTG
GST-Ap-NF-kB RHD
  binding signal: 3.45 z-score
[1]
  binding signal: 4.96 z-score
[2]
  binding signal: 5.01 z-score
GST-Co-NF-kB
  binding signal: 4.02 z-score
GST-Dm-Relish
  binding signal: 6.81 z-score
GST-Aq-NF-kB
  binding signal: 4.89 z-score
GST-Hu-p50
  binding signal: 3.49 z-score

## CCGATTAACATCATGGGGGAAAATGATGTTAATCGGGTCTTGATTCGCTTGACGCTGCTG
GST-Ap-NF-kB RHD
  binding signal: 5.67 z-score
[1]
  binding signal: 6.78 z-score
[2]
  binding signal: 9.23 z-score
GST-Co-NF-kB
  binding signal: 10.9 z-score
GST-Dm-Relish
  binding signal: 3.09 z-score
GST-Aq-NF-kB
  binding signal: 5.39 z-score
GST-Hu-p50
  binding signal: 6.88 z-score

## CCGATTAACATCACATTTTCCCCTGATGTTAATCGGGTCTTGATTCGCTTGACGCTGCTG
GST-Ap-NF-kB RHD
  binding signal: 6.76 z-score
[1]
  binding signal: 8.07 z-score
[2]
  binding signal: 10.5 z-score
GST-Co-NF-kB
  binding signal: 9.7 z-score
GST-Dm-Relish
  binding signal: 3.97 z-score
GST-Aq-NF-kB
  binding signal: 5.38 z-score
GST-Hu-p50
  binding signal: 6.01 z-score

## CCGATTAACATCAAATAAGTCCCTGATGTTAATCGGGTCTTGATTCGCTTGACGCTGCTG
GST-Ap-NF-kB RHD
  binding signal: 4.69 z-score
[1]
  binding signal: 6.71 z-score
[2]
  binding signal: 7 z-score
GST-Co-NF-kB
  binding signal: 1.42 z-score
GST-Dm-Relish
  binding signal: 5.96 z-score
GST-Aq-NF-kB
  binding signal: 6.24 z-score
GST-Hu-p50
  binding signal: 4.56 z-score

## CCGATTAACATCAGGAAATTCCCTGATGTTAATCGGGTCTTGATTCGCTTGACGCTGCTG
GST-Ap-NF-kB RHD
  binding signal: 6.31 z-score
[1]
  binding signal: 9.9 z-score
[2]
  binding signal: 8.03 z-score
GST-Co-NF-kB
  binding signal: 4.13 z-score
GST-Dm-Relish
  binding signal: 6.79 z-score
GST-Aq-NF-kB
  binding signal: 9.8 z-score
GST-Hu-p50
  binding signal: 6.16 z-score

## CCGATTAACATCAAATGTCCCCCTGATGTTAATCGGGTCTTGATTCGCTTGACGCTGCTG
GST-Ap-NF-kB RHD
  binding signal: 6.37 z-score
[1]
  binding signal: 5.25 z-score
[2]
  binding signal: 5.66 z-score
GST-Co-NF-kB
  binding signal: 7.6 z-score
GST-Dm-Relish
  binding signal: 5.11 z-score
GST-Aq-NF-kB
  binding signal: 5.64 z-score
GST-Hu-p50
  binding signal: 4.71 z-score

## CCGATTAACATCAAATACTCCCCTGATGTTAATCGGGTCTTGATTCGCTTGACGCTGCTG
GST-Ap-NF-kB RHD
  binding signal: 6.1 z-score
[1]
  binding signal: 5.48 z-score
[2]
  binding signal: 6.09 z-score
GST-Co-NF-kB
  binding signal: 6.89 z-score
GST-Dm-Relish
  binding signal: 3.34 z-score
GST-Aq-NF-kB
  binding signal: 5.29 z-score
GST-Hu-p50
  binding signal: 4.01 z-score

## CCGATTAACATCACACATTCCCCTGATGTTAATCGGGTCTTGATTCGCTTGACGCTGCTG
GST-Ap-NF-kB RHD
  binding signal: 6.52 z-score
[1]
  binding signal: 7.88 z-score
[2]
  binding signal: 8.75 z-score
GST-Co-NF-kB
  binding signal: 5.83 z-score
GST-Dm-Relish
  binding signal: 2.91 z-score
GST-Aq-NF-kB
  binding signal: 5.41 z-score
GST-Hu-p50
  binding signal: 5.28 z-score

## CCGATTAACATCAGGGAAAAACATGATGTTAATCGGGTCTTGATTCGCTTGACGCTGCTG
GST-Ap-NF-kB RHD
  binding signal: 3.76 z-score
[1]
  binding signal: 5.03 z-score
[2]
  binding signal: 7.18 z-score
GST-Co-NF-kB
  binding signal: 5.51 z-score
GST-Dm-Relish
  binding signal: 6.52 z-score
GST-Aq-NF-kB
  binding signal: 5.27 z-score
GST-Hu-p50
  binding signal: 4.03 z-score

## CCGATTAACATCAGGGAAATACATGATGTTAATCGGGTCTTGATTCGCTTGACGCTGCTG
GST-Ap-NF-kB RHD
  binding signal: 3.25 z-score
[1]
  binding signal: 4.47 z-score
[2]
  binding signal: 4.73 z-score
GST-Co-NF-kB
  binding signal: 4.08 z-score
GST-Dm-Relish
  binding signal: 8.18 z-score
GST-Aq-NF-kB
  binding signal: 4.87 z-score
GST-Hu-p50
  binding signal: 3.02 z-score

## CCGATTAACATCAGGATTGTCCCTGATGTTAATCGGGTCTTGATTCGCTTGACGCTGCTG
GST-Ap-NF-kB RHD
  binding signal: 2.96 z-score
[1]
  binding signal: 3.96 z-score
[2]
  binding signal: 2.92 z-score
GST-Co-NF-kB
  binding signal: 1.06 z-score
GST-Dm-Relish
  binding signal: 1.57 z-score
GST-Aq-NF-kB
  binding signal: 5.51 z-score
GST-Hu-p50
  binding signal: 2.84 z-score

Source: paper PMC5700166
